HCMV inh = inhibitors of human cytomegalovirus. 4.5% of 410,000 active. activity change, negative = inhibition, % at 57.5 µM. HFF cells, HCMV-luciferase reporter, 72 h; stronger effect = lower value; in the data active = activity change below about -60%; inconclusive = no clear call, values can overlap the other calls; inactive = above about -39%
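Human foreskin fibroblasts infected with luciferase-reporter HCMV at MOI 1 PFU/cell, compounds at two doses. Luciferase measured 72 h post infection; normalized to buffer-only basal and Salinomycin (10uM) controls.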
Pf growth 96h = P. falciparum growth inhibition at 96 hours. P. falciparum luciferase reporter growth, 96 h. Potency, µM (doses to about 28.7 µM), most hits filed as inhibitors. 6.9% of 320,000 active
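Cell-based qHTS: luciferase-tagged P. falciparum in erythrocytes (2% hematocrit, 0.05% parasitemia final) incubated with compounds for 96 hours, 37 C, 5% CO2; luciferase detection reagent then added and luminescence measured.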
Sm TGR block = blocks Schistosoma mansoni thioredoxin glutathione reductase; Q962Y6; purified TGR, DTNB reduction, TNB absorbance 405 nm; Potency, µM (highest dose often 114 µM), actives largely listed as inhibitors; 3% of 360,000 active; AID 485364; also: nearly all actives have a fitted effect of over 60% in size
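Kinetic colorimetric format: TGR-catalysed, NADPH-driven DTNB reduction monitored via TNB absorbance. Enzyme dispensed at 20 nM; compound exposure 15 min at room temperature before reaction start.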
Pf growth 48h = inhibits P. falciparum growth in the first generation, 48 h; Potency, µM (highest dose often 28.7 µM), most hits filed as inhibitors; 5.9% of 310,000 active; P. falciparum luciferase growth in erythrocytes, 48 h
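Luciferase-expressing P. falciparum in infected erythrocytes (2% hematocrit, 0.1% parasitemia final) in RPMI 1640/0.5% Albumax were exposed to compound for 48 hours at 37 C, 5% CO2; growth read as luminescence.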
SARS PLP yeast = SARS-CoV PLP inhibition in yeast; S. cerevisiae expressing SARS-CoV PLpro, growth rescue; Potency, µM (doses to about 32.9 µM), hits mostly activators; 0.19% of 330,000 active; calls by dose curve; also: nearly all actives have a fitted effect of over 55% in size
HCV inhibitor = inhibitors of hepatitis C virus infection | Huh7.5.1 HCVcc-Cre infection, luciferase reporter, 44 h | Potency, µM (highest dose often 41.8 µM), most hits filed as inhibitors | 3.4% of 340,000 active | AID 651820
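Infectious HCV cell culture screen: compound-treated cells (1,000/well, pre-plated 4 h) are infected with HCVcc-Cre at roughly 0.5 moi and grown 44 h. Infection is quantified by luciferase signal after 15 min substrate incubation at room temperature.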
Each line names hits and unclear results; the compound was inactive in the other large screens; ! = not active in a repeat. Hits are enriched below; roughly 15% of the tested compounds scored in any of these assays. Unless noted, calls follow the shape of the dose curve; as a rule, active = well fitted curve in the direction sought with a large enough effect; inconclusive = small, poorly fitted or top-dose-only effect, or another doubt; inactive = no such curve, though single readings can be large; an effect the other way counts as inactive or inconclusive.

CCOC(=O)C(N)CSC1CC(=O)N(CCc2ccccc2)C1=O (centres undefined)	Sm TGR block 8.9µM
C=CCN(CC=C)C(=S)NC(=O)c1ccc(OC)c(Br)c1	Pf growth 96h 15µM, Pf growth 48h 10µM (no result: HCMV inh)
CCOc1ccccc1NC(=O)c1cc2cc(C)ccc2n1C	none (no result: Pf growth 96h, Pf growth 48h, SARS PLP yeast, HCV inhibitor)
OC(CNC1CCCCC1)CON=C1CCSc2c(Cl)cccc21 (centres undefined)	none (no result: Pf growth 96h, Sm TGR block, Pf growth 48h, SARS PLP yeast, HCV inhibitor)
COc1cc(NC(=O)c2cccs2)c(C(=O)OCC(=O)c2cc(C)n(-c3ccc(F)cc3)c2C)cc1OC	Pf growth 96h 2.62µM
CCOC(=O)c1c(C)[nH]c(C(=O)N/N=C\c2ccccc2O)c1C	HCMV inh -100, Pf growth 96h inconclusive, Pf growth 48h inconclusive, SARS PLP yeast inconclusive, HCV inhibitor inconclusive
COc1ccc(-c2nn(-c3ccccc3)cc2CNCCN2CCOC2=O)c(F)c1	none
CC(C)c1onc(C(=O)N2CCCCCC2)c1[N+](=O)[O-]	Pf growth 96h inconclusive, Pf growth 48h inconclusive
Cc1cc(N2CCCCC2)nc2ccc(NC(=O)/C=C/c3ccccc3OC(C)C)cc12	none (no result: Pf growth 96h, Pf growth 48h, SARS PLP yeast, HCV inhibitor)
Cc1cc(CNC(=O)c2cccc([N+](=O)[O-])c2C)c2ccccc2n1	HCMV inh -73, HCV inhibitor inconclusive
COc1ccc(NC(=O)c2cccc(S(=O)(=O)NCc3ccco3)c2)c(OC)c1	Sm TGR block inconclusive, HCV inhibitor inconclusive (no result: SARS PLP yeast)
COc1ccc(CN(CCN(C)C)Cc2ccccc2)c(OC)c1	Pf growth 48h 13µM (no result: Pf growth 96h)
C/C(=N\NC(=S)NCc1ccccc1)c1ccc(Cl)s1	HCMV inh inconclusive, Pf growth 96h inconclusive, Pf growth 48h inconclusive, HCV inhibitor 11.2µM
CCc1ccc(N(C(=O)c2ccco2)C(C(=O)NC2CCCC2)c2cccnc2)cc1 (centres undefined)	HCMV inh inconclusive, Pf growth 96h inconclusive, Pf growth 48h inconclusive
O=C(c1cccc(S(=O)(=O)N2CCc3ccccc32)c1)N1CCN(c2ccccc2)CC1	HCMV inh inconclusive, Pf growth 96h 10.4µM, Sm TGR block 39.8µM, Pf growth 48h inconclusive, HCV inhibitor 10µM
C=CCn1c(SCC(=O)Nc2cccc(S(N)(=O)=O)c2)nc2sc(C)c(C)c2c1=O	HCV inhibitor inconclusive (no result: Pf growth 96h, Sm TGR block, Pf growth 48h)
COc1ccc(C2CC(c3ccc4ccccc4c3)=NN2C(=O)CSc2ncccn2)cc1 (centres undefined)	Pf growth 96h 10.4µM, Pf growth 48h inconclusive
CC(C)c1nc(SCC(=O)Nc2ccc(N(C)C)cc2)c2ccccc2n1	HCMV inh -77, Pf growth 48h 12µM, HCV inhibitor inconclusive
CCOc1cc(N2CCOCC2)c(OCC)cc1NC(=O)c1cc(S(=O)(=O)N2CCOCC2)ccc1Cl	Pf growth 96h inconclusive, Pf growth 48h inconclusive, HCV inhibitor inconclusive
Cc1cc(C)cc(-n2ncc3c2CCCC3NC(=O)C2(C(N)=O)CC2)c1 (centres undefined)	HCV inhibitor inconclusive
COc1ccc(-c2csc(NC(=O)C(CC(=O)O)N3CCOCC3)n2)cc1 (centres undefined)	Pf growth 96h 12µM, Pf growth 48h 1.3µM (no result: SARS PLP yeast)
Cc1[nH]n(-c2ccccc2)c(=O)c1/C=N/N1C(=O)c2cccc3cccc(c23)C1=O	none
CC(C)c1ccc(C(N)=S)cc1	none
CC(C)c1c(C(=O)N/N=C/c2ccc(C(F)(F)F)cc2)nnn1-c1nonc1N	HCMV inh inconclusive, Pf growth 96h inconclusive, Pf growth 48h inconclusive, HCV inhibitor 5.62µM
CCOC(=O)N1CCN(C(=O)c2noc(C(C)C)c2[N+](=O)[O-])CC1	Pf growth 96h inconclusive, Pf growth 48h inconclusive
CCN(CC)C(=O)Cn1c(=O)c2ccccc2n2c(=S)sc(-c3cccc(C)c3)c12	Pf growth 96h 2.1µM, Pf growth 48h inconclusive, HCV inhibitor 0.56µM
CC(C)c1oc(=O)cc2c1[C@@H](O)[C@H]1OC(=O)[C@@]3(C)C[C@@H](O)[C@@H](O)[C@@]2(C)C13 (some centres undefined)	HCMV inh -98, Pf growth 96h 1µM, Pf growth 48h 1.5µM, HCV inhibitor inconclusive
Cn1cnc([N+](=O)[O-])c1Sc1ccc(Br)cc1	Pf growth 96h inconclusive, Sm TGR block 22µM, Pf growth 48h inconclusive, HCV inhibitor inconclusive
CCOc1ccc(CCNC(=O)CSc2nc3ccccc3nc2Cc2ccc(C)cc2)cc1OCC	none (no result: Pf growth 96h, Pf growth 48h, SARS PLP yeast, HCV inhibitor)
CC1CCN(c2ccc(C(=O)O)cc2N)CC1	Pf growth 96h 3.3µM
C=C1c2cccc(C(F)(F)F)c2O[C@H](C(=O)OCC)[C@H]1OC	none (no result: Pf growth 96h, Sm TGR block, Pf growth 48h)
CCN(Cc1nc2ccccc2c(=O)[nH]1)C(=O)COc1ccccc1-c1ccccc1	Pf growth 96h 9.28µM, Pf growth 48h 13.1µM, HCV inhibitor inconclusive
O=C(Cc1cccs1)N1CCC(c2nc3c(nnn3Cc3ccc(F)cc3)c(=O)[nH]2)CC1	HCMV inh -95.4, Pf growth 48h inconclusive
CC(=O)c1ccc(N=c2scc(C)n2C(C)C)cc1	none
O=C(CSc1nc2ccccc2o1)Nc1nc2c(s1)CCCC2	HCMV inh -86, HCV inhibitor inconclusive (no result: Pf growth 96h, Sm TGR block, Pf growth 48h, SARS PLP yeast)
COC(=O)C1=C(c2ccc(-c3ccccc3)c(F)c2)C[C@@H]2CC[C@H]1N2C(=O)N1CCC(C)CC1	Pf growth 96h inconclusive, Pf growth 48h inconclusive, HCV inhibitor inconclusive
CCC(=O)NC1=C(Cl)C(=O)C(NC(=O)CC)=C(Cl)C1=O	HCMV inh -94.0, Pf growth 96h 4.65µM, Sm TGR block 0.224µM, Pf growth 48h 7.38µM, HCV inhibitor inconclusive
CC[C@@H](CC1CCCCC1)C(=O)N(Cc1ccccc1)c1ccccc1	HCMV inh inconclusive, HCV inhibitor 10µM (no result: Pf growth 96h, Sm TGR block, Pf growth 48h)
CCCNC(=O)N1CCC2(CC1)CN(C(=O)c1ccccc1)[C@H](CO)c1[nH]c3cc(OC)ccc3c12	none (no result: Pf growth 96h, Sm TGR block, Pf growth 48h, SARS PLP yeast, HCV inhibitor)
O=C(Nc1cccc(C(F)(F)F)c1)c1ccc(-c2ccc(F)c(F)c2)c2ccoc12	HCMV inh -76 (no result: Pf growth 96h, Sm TGR block, Pf growth 48h, SARS PLP yeast, HCV inhibitor)
Cc1nn(C)cc1CN(C)C(=O)C1CCC(=O)N(CCc2cccc(F)c2)C1 (centres undefined)	none (no result: Pf growth 96h, Sm TGR block, Pf growth 48h, SARS PLP yeast, HCV inhibitor)
COc1ccc(C2=NN(C(=O)CSc3ncccn3)C(c3ccc(OC)cc3)C2)cc1 (centres undefined)	Pf growth 96h inconclusive, Pf growth 48h 10.4µM
N#C/C(=C/c1ccc(-c2cccc([N+](=O)[O-])c2)o1)C(=O)Nc1nc(-c2cccs2)cs1	none (no result: Pf growth 96h, Sm TGR block, Pf growth 48h, SARS PLP yeast)
Cc1ccn2c(Nc3ccc4c(c3)OCCO4)c(-c3ccc(C)o3)nc2c1	none (no result: Pf growth 96h, Pf growth 48h, SARS PLP yeast, HCV inhibitor)
O=S(=O)(c1ccc(F)cc1)n1ccc(-c2cccc(OCc3ccc(Cl)cc3Cl)c2)n1	Pf growth 96h 0.15µM, Pf growth 48h inconclusive
C#CCOCCOCCOCCNc1nc(N2CCN(C(=O)[C@H](Cc3cc4ccccc4[nH]3)n3cc([C@@H](N)CC(C)C)nn3)CC2)nc(N2CCN(C(=O)[C@H](Cc3cc4ccccc4[nH]3)n3cc([C@@H](N)CC(C)C)nn3)CC2)n1	Pf growth 96h 4.1µM, Pf growth 48h 2.6µM (no result: HCMV inh)
COC(=O)C1=C(c2ccc3ccccc3c2)C[C@@H]2CC[C@H]1N2C(=O)N1CCCC1	Pf growth 96h inconclusive, Pf growth 48h 9.3µM, HCV inhibitor 10µM (no result: HCMV inh)
